Test results from PubChem BioAssay (Tox21).
Unmarked numbers belong to inactive results. Where a call stands in place of a potency, no number is given. Active and inactive are the calls of the source. Calls come from the whole dose curve; as a rule, active = well fitted activation curve with a large enough effect in the repeat runs; inconclusive = weak or mixed curves; inactive = flat fitted curve, though single readings scatter.

Test: A CellTox Green Cytotoxicity Assay to monitor cytotoxicity in HEK293 cells - 0 hour (AID 1224869); note: nearly all actives have a fitted effect of over 50% in size
Conditions: CellTox Green fluorescence; series mostly up to 76.8 µM
From the text: National Center for Advancing Translational Sciences [NCATS]
NIH Chemical Genomics Center [NCGC]
U.S. Environmental Protection Agency [EPA]
National Institutes of Environmental Health Sciences [NIEHS]
National Toxicology Program [NTP]
Cell-based models are critical for drug discovery. Determining the natural cytotoxic effects resulting from test compounds is an essential research activity. A CellTox Green Cytotoxicity Assay to monitor cytotoxicity in real time of continues cell culture during 40 hours of the compound treatment was used to screen Tox21 10K library compounds in Hek293 cells. CellTox Green Cytotoxicity Assay is a nonlytic, homogeneous, biofluorescent method to measure cytotoxicity in cell culture after experimental manipulation. The assay system uses a proprietary asymmetric cyanine dye that is excluded from viable cells but preferentially stains the dead cell's DNA. […] Viable cells produce no appreciable increases in fluorescence. Therefore, the fluorescence signal produced by the binding interaction with dead cell DNA is proportional to cytotoxicity.
The mixture of Hek293 cell suspension and reagents were dispensed at 600cells/6 ul/well in 1536-well tissue culture treated black solid bottom plates using a Multidrop dispenser. After the assay plates were incubated at a 37 C/5% CO2 incubator for 5 hours, 23 nL of compounds dissolved in DMSO, positive and negative controls was transferred to the assay plate by a pintool work station. The plates were incubated at 37 C for 40 hours. The fluorescence intensity were measured at 0h, 8h, 16h, 24h, 32h and 40h time points using ViewLux plate reader during compound treatment.
For C=CCN1C[C@H](C)N([C@H](c2ccc(C(=O)N(CC)CC)cc2)c2cccc(OC)c2)C[C@H]1C, the Potency was “inactive”. In the case of O=P(OCC(Br)CBr)(OCC(Br)CBr)OCC(Br)CBr (stereo not given), the Potency is reported as “inactive”. With O=C(O)C(F)(F)C(F)(F)C(F)(F)C(F)(F)C(F)(F)C(F)(F)C(F)(F)C(F)(F)F the Potency was “inactive”. With C[N+](C)(C)CCOC(=O)C(O)(c1ccccc1)c1ccccc1 the Potency was “inactive”. For CCCCCCCCn1sccc1=O, the Potency was “inactive”. For Cc1nc2ccccc2c(=O)n1-c1ccccc1Cl, the Potency was “inactive”. For CC[N+]1(C)CCCC(OC(=O)C(O)(c2ccccc2)c2ccccc2)C1 (stereo not given), the Potency was “inactive”. With C[C@H]1O[C@H](OC2[C@@H](O)[C@@H](O)C(O)[C@H](O)[C@H]2O)[C@@H](N)C[C@@H]1N=C(N)C(=O)O (stereo not given in full) the Potency was “inactive”. With CCSCc1ccccc1OC(=O)NC the Potency was “inactive”. With OC[P+](CO)(CO)CO the Potency was “inactive”. In the case of C=CC(C)(CCC=C(C)C)OC(=O)c1ccccc1N (stereo not given), the Potency is reported as “inactive”. For CC(C)(C#N)C(C)(C)C#N, the Potency was “inactive”. For CCC1CCC(=O)O1 (stereo not given), the Potency was “inactive”. With CCCN(CCC)C(=O)Cc1c(-c2ccc(Cl)cc2)nc2ccc(Cl)cn12 the Potency was “inactive”. With C=CCSSCC=C the Potency was “inactive”. For CC(Oc1cc(Cl)c(Cl)cc1Cl)C(=O)O (stereo not given), the Potency was “inactive”. In the case of C[C@H]1[C@@H]2Cc3ccc(O)cc3[C@@]1(C)CCN2C, the Potency is reported as “inactive”. With Cc1ccc(N)c(C)c1 the Potency was “inactive”. In the case of Cc1cccc(C)c1NC1=NCCCS1, the Potency is reported as “inactive”. For CCOP(=S)(OCC)Oc1ccc(S(C)=O)cc1 (stereo not given), the Potency was “inactive”. For O=C1NC(=O)C(=O)C(=O)N1, the Potency was “inactive”. For CCCC[P+](CC)(CCCC)CCCC (tested in a mixture with another compound), the Potency was “inactive”. For CN1C(=O)CN=C(c2ccccc2)c2cc([N+](=O)[O-])ccc21, the Potency was “inactive”. In the case of COc1ccc(C(O)(c2cncnc2)C2CC2)cc1 (stereo not given), the Potency is reported as “inactive”. For CCCCC(CC)COC(=O)c1c(Br)c(Br)c(Br)c(Br)c1C(=O)OCC(CC)CCCC (stereo not given), the Potency was “inactive”. In the case of CCCCCl, the Potency is reported as “inactive”. For CCCCCCCCCCCCN=C(N)N, the cytotoxicity was 9.65% [at 2.72 µM]. With C=CC(=O)NC(C)(C)CC(C)=O the Potency was “inactive”. For O=C(NCNC(=O)NC1C(=O)NC(=O)N1CO)NC1C(=O)NC(=O)N1CO (stereo not given), the Potency was “inactive”. With [Cl-].[Cl-].[Hg+2] the Potency was “inactive”. For COC(=O)Cc1ccccc1, the Potency was “inactive”. In the case of c1ccc2c(c1)-c1cccc3cccc-2c13, the Potency is reported as “inactive”. With CCC1(C2=NCCN2)Cc2ccccc2O1 (stereo not given) the Potency was “inactive”. For CC(C)(C)NCC(O)c1ccccc1Cl (stereo not given), the Potency was “inactive”. With O=C(NC(=O)c1cc(F)c(F)cc1Cl)Nc1cc(F)ccc1N1CCC(C(=O)O)CC1 the Potency was “inactive”. In the case of CN1CC[C@]23c4c5ccc(O)c4O[C@H]2[C@@H](O)CC[C@H]3[C@H]1C5, the Potency is reported as “inactive”. With Cc1cnc(C2=NC(C)(C(C)C)C(=O)N2)c(C(=O)O)c1 (stereo not given) the Potency was “inactive”. With CCCC1CCCCN1 (stereo not given) the Potency was “inactive”. With O=C(N[C@H]1CN2CCC1CC2)c1ccc2c(c1)OCCO2 the Potency was “inactive”. With CCOP(=S)(S)OCC the Potency was “inactive”.
